Measurements reported in PubChem BioAssay (NCATS).
Records with an inconclusive call do not appear. The source made the active and inactive calls. Calls come from the whole dose curve; as a rule, active = well fitted inhibition curve with a large enough effect; inconclusive = small, poorly fitted or top-dose-only effect; inactive = no such curve, though single readings can be large or run the other way.

test: qHTS for Inhibitors of the Aldehyde Dehydrogenase Family (ALDH1A2, ALDH1A3, ALDH2, ALDH3A1) (AID 2061307); settings: ALDH inhibition qHTS; series mostly up to 50.3 µM; note: nearly all actives have a fitted effect of over 50% in size; for Potency: test system not described further here
Potency is the fitted concentration of half-maximal effect.

Potency, inactive:
COc1c(F)cc2[nH]c(C(=O)O)cc2c1F, Cn1c(C(=O)O)cnc1-n1cc(Cc2ccc(S(N)(=O)=O)cc2)c(-c2ccccc2)n1, CCN(CC)C(=O)c1ccc(S(=O)(=O)N2CCC(c3nc4ccccc4s3)CC2)cc1, CC(C)C(=O)OCc1ccc(-c2nn(Cc3ccccc3)c3ccccc23)o1, O=C(O)c1csc(-n2nc(-c3ccc(F)c(F)c3)cc2Cc2nn[nH]n2)n1, Cc1ccc(NS(=O)(=O)c2cc(N[C@@H](C)CO)cc3c2NC(=O)CC3)cc1C, COc1ccc(-n2cc(-c3ccc4c(c3)OCO4)n(CC(=O)Nc3cccc(C)c3)c2=O)cc1, O=C(O)c1ccnc(-n2cc(Br)cn2)c1, c1ccc(CCN(Cc2ccccc2)C2CCN(Cc3ccc4c(c3)OCCO4)CC2)cc1, O=C(c1ccco1)N1CCN(Cc2nc3ccccc3c(=O)n2-c2ccccc2Oc2ccccc2)CC1, N#Cc1cccc(NC(=O)N2C[C@@H]3C[C@H](C2)c2ccc(-c4ccc(OC(F)(F)F)cc4)c(=O)n2C3)c1, O=[N+]([O-])c1cccnc1S(=O)(=O)c1ccccc1, Cc1ncccc1NC(=O)c1cccs1, CCc1ccc(NC(=O)c2cc3c(=O)n(Cc4cccnc4)ccc3nc2C)cc1, CC(NC(=O)c1c(O)nc2ccccn2c1=O)c1ccccc1 (stereo not given), Nc1ccc(Cn2ccc3c4c(N)nc(N)nc4ccc32)cc1, COc1cccc(-c2cnc(N3CCC(C(N)=O)CC3)s2)c1, Cn1cc2c(=O)n(-c3ccccc3)c(SCc3cccc(F)c3)nc2n1, OCCNc1nc(Nc2ccccc2O)nc(N2CCCC2)n1, CCc1ccc(NC(=O)Cn2c(=O)n(-c3ccccc3)c(=O)c3ccc(C(=O)NCc4ccc5c(c4)OCO5)cc32)cc1, CCOc1ccc(NC(=O)CSCC(=O)Nc2ccc(C)cc2)cc1, COc1ccccc1CNC(=O)c1ccccc1N, Cn1nnnc1Sc1ncnc2n[nH]c(-c3ccccc3)c12, COc1ccc2nc(-c3cnn(Cc4ccccc4)c3)sc2c1, O=C([C@@H](NS(=O)(=O)c1ccc2[nH]c(=O)ccc2c1)c1ccccc1)N(Cc1ccco1)Cc1cccs1

Potency, active:
Clc1ccc(Cn2cnc3ccccc32)cc1 14.1 µM, Fc1cc(Cn2cnc3ccccc32)ccc1Cl 11.2 µM, Cc1nc2cc(NS(=O)(=O)c3cc(C(=O)O)ccc3C)ccc2o1 12.6 µM, COc1ccc(-n2c(C)cc(C3=NNC(=NC4CC4)SC3)c2C)cc1 4.49 µM, N#Cc1ccsc1NC(=O)c1ccn(-c2ccccc2F)n1 1 µM, O=C(O)Cc1ccc(S(=O)(=O)N2CCCC2)s1 11.3 µM, COc1ccc(-n2ncc3c2CCCC3NC(=O)c2cccc(OC(F)(F)F)c2)cc1 (stereo not given) 12.6 µM, O=C(Nc1nnc(-c2ccccn2)o1)c1ccc(Cl)cc1Cl 12.7 µM, COc1cc(O)c(C(CC(=O)N2CC(C)CC(C)C2)c2ccc(NC(C)=O)cc2)c(OC)c1 (stereo not given) 31.6 µM, Cc1ccc2nc(Nc3ccc(C(=O)O)cc3)[nH]c2c1 12 µM, COc1ccc(OC)c(-n2c3c(cc(-c4nnn(-c5ccc(Cl)cc5)n4)c2=O)C(=O)CC(C)(C)C3)c1 5.04 µM, O=C([C@H](NS(=O)(=O)c1ccc2[nH]c(=O)ccc2c1)c1ccc(F)cc1)N(Cc1ccco1)Cc1cccs1 25.2 µM, COc1cc(O)c(C(CC(=O)N2CC(C)CC(C)C2)c2ccccc2Cl)c(OC)c1 (stereo not given) 1 µM, CCCCn1cnc2cc(NCc3ccc(OCC)cc3)ccc21 5.04 µM, Cc1c(P(=S)(c2ccccc2)c2ccccc2)[n+]2ccccc2n1C/C=C/c1ccc(C(F)(F)F)cc1 7.94 µM
